TDP1 cell CPT = qHTS for Inhibitors of human tyrosyl-DNA phosphodiesterase 1 (TDP1): qHTS in cells in presence of CPT; chicken DT40 Tdp1-/-;hTDP1 cells + 20 nM CPT, ATP luminescence, 48 h; Potency, µM (doses to about 46.2 µM), without a hit: at the top dose activity change, negative = growth inhibition, usual class: inhibitors; 12% of 420,000 active; AID 686979, 2013; also: nearly all actives have a fitted effect of over 55% in size
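Chicken DT40 Tdp1-/- cells stably complemented with human TDP1 were seeded at 400 cells/well in medium containing 20 nM camptothecin, exposed to pin-transferred compounds, and grown at 37 °C for at least 48 hr. Viability was read as ATP luminescence.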
Gal4-VP16 FLuc = VP16 counterscreen qHTS for inhibitors of ROR gamma transcriptional activity | 3.5% of 310,000 active | AID 2546, 2010 | Potency, µM (series often up to 53.6 µM), inactives show at the top dose activity, negative = inhibition, usual class: inhibitors | Drosophila S2 Gal4-VP16 UAS-luciferase, luminescence, 20 h;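 also: Gal4-VP16 expression switched on by copper sulfate through the metallothionein promoter; nearly all actives have a fitted effect of over 50% in size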
TDP1 block = qHTS Assay for Inhibitors of Tyrosyl-DNA Phosphodiesterase (TDP1). recombinant TDP1, AlphaScreen DNA substrate cleavage. Potency, µM (titrated, usually from 130 µM), for inactives: at the top dose activity change, negative = inhibition, actives largely listed as inhibitors. 0.28% of 350,000 active. AID 485290, 2010; also: nearly all actives have a fitted effect of over 40% in size
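Enzyme-compound mixtures sat 15 min at room temperature, followed by a 5 min reaction with 15 nM final substrate and 10 min with AlphaScreen beads. Recombinant human Tdp1 was used at 1 nM final.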
DT40 TDP1 no CPT = qHTS for Inhibitors of human tyrosyl-DNA phosphodiesterase 1 (TDP1): qHTS in cells in absence of CPT | DT40 Tdp1-/- hTDP1 cells, no CPT, ATP luminescence, 48 h | Potency, µM (titrated, usually from 46.2 µM), for the others: top-dose activity change, negative = growth inhibition, hits mostly inhibitors | 15% of 420,000 active | AID 686978, 2013; also: nearly all actives have a fitted effect of over 55% in size
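Chicken DT40 Tdp1-/- cells complemented with human TDP1, screened without camptothecin (DMSO vehicle only), 400 cells/well. Compounds pin-transferred, cells incubated at 37 °C for at least 48 hr. Growth read as ATP-dependent luminescence (CellTiter-Glo, 30 min at RT).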
RORg inh = qHTS for inhibitors of ROR gamma transcriptional activity; Nuclear receptor ROR-gamma (Mus musculus), P51450; 5.4% of 310,000 active; Potency, µM (highest dose often 53.6 µM), without a hit: at the highest dose activity change, negative = inhibition, hits mostly inhibitors; Drosophila S2 Gal4-RORgamma UAS-luciferase reporter, 20 h; AID 2551, 2010; also: nearly all actives have a fitted effect of over 60% in size
Target sequence (P51450 whole entry, looked up, the tested form may be a part): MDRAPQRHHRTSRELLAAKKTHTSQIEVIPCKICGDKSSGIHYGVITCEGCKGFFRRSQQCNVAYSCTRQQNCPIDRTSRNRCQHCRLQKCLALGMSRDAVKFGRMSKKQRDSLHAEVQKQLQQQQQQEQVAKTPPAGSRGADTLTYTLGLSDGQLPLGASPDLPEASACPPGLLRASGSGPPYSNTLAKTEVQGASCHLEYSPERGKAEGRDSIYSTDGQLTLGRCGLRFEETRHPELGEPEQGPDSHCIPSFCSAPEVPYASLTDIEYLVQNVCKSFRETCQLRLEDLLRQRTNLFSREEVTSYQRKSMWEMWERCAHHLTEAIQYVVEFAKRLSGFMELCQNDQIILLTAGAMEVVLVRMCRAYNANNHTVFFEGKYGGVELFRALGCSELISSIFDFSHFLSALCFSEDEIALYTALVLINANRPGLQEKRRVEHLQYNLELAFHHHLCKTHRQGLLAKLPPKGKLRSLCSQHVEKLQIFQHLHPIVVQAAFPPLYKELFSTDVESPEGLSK
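Stable Schneider cell line, Gal4 DNA-binding domain fused to ROR gamma, UAS-luciferase. Cmpd 1 hr RT → CuSO4 700 uM final → 20 hr RT → luciferase reagent 10 min → luminescence.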
Starred values were filed as active, the others as inactive; ? = inconclusive; / = no result shown; [ ] = another dose, or the depositor's remark. A selection: hits, their analogues and other compounds. The true share with any hit is near 19%. Calls follow the shape of the dose curve; as a rule, active = well fitted curve in the direction sought with a large enough effect; inconclusive = small, poorly fitted or top-dose-only effect, or another doubt; inactive = no such curve, though single readings can be large; an effect the other way counts as inactive or inconclusive. % is scaled to controls: 0 for no effect and ±100 for the full control effect; potency is read from the fitted curve at half-maximal effect.

SMILES	TDP1 cell CPT	Gal4-VP16 FLuc	TDP1 block	DT40 TDP1 no CPT	RORg inh
Cc1ccc(NC(=S)NC(=O)c2cncc(Br)c2)c(C)c1	1%	/	/	-21%	/
Cc1noc(C)c1S(=O)(=O)N1CCC(C(=O)N2CCN(c3ccccc3)CC2)CC1	0%	/	2%	?	/
COc1ccc(Nc2nc(NCc3cccs3)nc3ccsc23)cc1OC	26µM*	/	/	18µM*	/
Cc1ccsc1/C=N/NC(=O)c1nnn(-c2nonc2N)c1CSc1ccccc1	-25%	4µM*	0%	16%	2.5µM*
CCC(=O)NC(=S)Nc1ccc(Cl)cn1	-9%	?	-2%	-1%	2.8µM*
Cc1nc(-c2ccc(F)cc2)c(CC(=O)N2CCN(S(=O)(=O)c3cccc(F)c3)CC2)s1	21µM*	/	/	15µM*	/
COc1cc(/C=N/n2cnc3c(sc4nc(C)cc(C)c43)c2=O)ccc1O	3%	-12%	/	-19%	-5%
Brc1ccc(-c2nc3ccccc3s2)s1	-13%	?	-4%	-29%	41%[10 µM]
O=C(Nc1ccc(Cl)c(Cl)c1)Nc1ccccc1O	?	-2%	0%	?	?
Cc1cccc(C(=O)Oc2ccccc2C2C[C@]3(C)CC(=O)NC3N2C(=O)c2cccc(C)c2)c1 (stereo not given in full)	?	-4%	4%	-29%	-13%
CCn1nnnc1-c1ccc(OC)c(S(=O)(=O)Nc2ccc(S(N)(=O)=O)cc2)c1	5%	-6%	-3%	7%	4%
CCc1ccccc1NS(=O)(=O)c1ccc2c(c1)OCC(C(=O)N1CCCC1)O2 (stereo not given)	?	/	6%	?	/
O=C(CCC(=O)OCc1ccc(Br)cc1)Nc1ccccc1	16µM*	-8%	-8%	?	2%
COc1ccc(NC(=O)c2[nH]c(C)c(C(C)=O)c2C)cc1Cl	2.1µM*	4%	4%	?	?
COc1ccc(C(CNC(=O)CSc2ccccc2C)N(C)C)cc1 (stereo not given)	7%	-15%	1%	?	0%
COC[C@@H]1CCCN1c1ccc2c(c1)O[C@@H](COCc1ccccc1)CN([C@@H](C)c1ccccc1)S2(=O)=O	9.2µM*	/	/	12µM*	/
COc1ccc(CCCNC(=O)C2CCC(=O)N(Cc3ccc(Cl)cc3)C2)cc1 (stereo not given)	?	/	5%	?	/
COc1ccc(C2C(C#N)=C(N)OC3=C2C(=O)CC(C)(C)C3)cc1 (stereo not given)	4%	-17%	4%	0%	14%
CC(C)c1ccc(S(=O)(=O)N2CCN(C(=O)CN3C(=O)NC4(CCCC4)C3=O)CC2)cc1	-20%	/	0%	1%	/
Cc1cccc2nc(CNC(=O)CN3Cc4ccccc4OC(c4ccccc4F)C3)cn12 (stereo not given)	7%[9.04 µM]	/	/	-26%	/
O=C(Nc1ccccn1)c1ccc(Cl)c(S(=O)(=O)N2CCCC2)c1	6%	/	-1%	-27%	/
Cc1ccc(NC(=O)C(=O)NCC2CCCN2S(=O)(=O)c2cccs2)c(C)c1 (stereo not given)	18µM*	/	-5%	?	/
COc1cc(/C=C2\SC(=N)N(c3ccc(F)cc3)C2=O)ccc1O	26µM*	-8%[10 µM]	3%	23µM*	?
COc1ccc(CCN2C(=O)CC(N3CCOCC3)C2=O)cc1OC (stereo not given)	60%	-12%	-2%	4%	-13%
COc1ccc(-n2ncc(C(=O)Nc3cccc(C(F)(F)F)c3)c2C2CCN(C(=O)OC(C)(C)C)CC2)cc1	?	/	-4%	?	/
SMILES	TDP1 cell CPT	Gal4-VP16 FLuc	TDP1 block	DT40 TDP1 no CPT	RORg inh
Cc1nc(SCc2ccccc2F)c2oc3ccccc3c2n1	3%	-2%	/	13µM*	-20%
O=C(COc1cccc(C(F)(F)F)c1)NCC(c1ccco1)N1CCCC1 (stereo not given)	-10%	/	1%	?	/
COCCCNC(=O)c1ccc(CSc2nc3cccnc3n2Cc2ccc(OC)cc2)cc1	23µM*	/	9%	16µM*	/
CC(Nc1nc(-c2ccc(F)cc2)cs1)c1nc2cc(Cl)c(N3CCCCC3)cc2n1CCOCCO (stereo not given)	16µM*	/	/	21µM*	/
Cc1cccc(/C(N)=N/OC(=O)c2cccs2)c1	-29%	?	-2%	-23%	8.9µM*
COc1ccc(Cl)cc1NC(=S)NCc1cccnc1	-7%	-6%	-3%	?	9%
C/C(Cn1nnc([N+](=O)[O-])n1)=N\NC(=O)c1ccccc1O	15µM*	?	3%	18µM*	5.6µM*
Cc1cc(C(=O)C(C)OC(=O)c2ccc(NC(=O)CC#N)cc2)c(C)n1-c1ccc(OC(F)F)cc1 (stereo not given)	23µM*	/	1%	12µM*	/
O=c1[nH]nc(CNc2ccc(C(F)(F)F)cc2)c2ccccc12	12µM*	1%	-4%	15µM*	?
COc1ccc(C(=O)Nc2ccccc2C(=O)N/N=C/c2ccccn2)cc1OC	4.6µM*	3.2µM*	9%	6.5µM*	1.3µM*
Cc1ccc(CCNC(=O)c2cc(Nc3ccc(C)c(C)c3)nc3ccccc23)cc1	-21%	/	3%	?	/
CCN1C(=O)/C(=C\C=C2/C=CC=CN2CC)SC1=S	?	?	3%	29µM*	8.9µM*
CC(=O)c1ccc(N2CCN(c3ncnc4onc(-c5ccc(Cl)cc5)c34)CC2)cc1	23µM*	/	1%	16µM*	/
Cc1ccc(-n2cc(-c3ccccc3)c3c(NN4CCOCC4)ncnc32)cc1	21µM*	?	-4%	23µM*	?
Cc1cc(-n2c(C)cc(C(=O)COc3ccc4ccc(=O)oc4c3)c2C)no1	?	3%	-1%	?	?
O=C(c1cc2nc(-c3ccco3)cc(C(F)(F)F)n2n1)N1CCN(Cc2ccccc2)CC1	18µM*	-4%	0%	?	31%
CCOc1ccc(N(CC(=O)NCCSCc2ccccc2)S(C)(=O)=O)cc1	1.8µM*	3%	/	5.8µM*	34%
Cc1nn(C)c(C)c1NC(=O)COc1ccccc1C#N	11%	/	-1%	-14%	/
O=C(CCCCCN1C(=O)c2cccc3cccc(c23)C1=O)NC1CCS(=O)(=O)C1 (stereo not given)	-13%	-3%	/	-4%	-5%
Cc1ccc(NC(=S)NCC2CCN(C(C)c3ccccc3)C2)cc1 (stereo not given)	21µM*	?	0%	16µM*	?
CCOC(=O)c1cc(-c2ccc(N3C(c4ccsc4)=Cc4ccccc4C3CC(C)=O)cc2)cc([N+](=O)[O-])c1 (stereo not given)	-4%	/	/	-10%	/
CCC1CCC2(CC1)NC(=O)N(CC(=O)Nc1cccc(S(=O)(=O)N(C)c3ccccc3)c1)C2=O (stereo not given)	?	/	1%	?	/
O=C(CC(c1ccccc1)c1ccccc1O)N1CCCCC1 (stereo not given)	-11%	0%	/	-28%	?
Cc1[nH]c2ccccc2c1C(=O)C(C)OC(=O)c1ccc(NC(=O)CC#N)cc1 (stereo not given)	?	/	-1%	?	/
COc1ccc(C(=O)c2coc3ccc(O)c(CN(C)C)c23)cc1	?	3%	5%	?	-9%
COc1ccccc1N1CCN(C(=O)c2oc3ccc(Br)cc3c2C)CC1	2.9µM*	-9%	3%	7.3µM*	0%
